# Screening results as filed in PubChem BioAssay.
# GALK inh: galactokinase (human) inhibition | P51570 | Purified GALK, Kinase-Glo residual ATP luminescence | Potency, µM (highest dose often 57.5 µM), actives largely listed as inhibitors | actives 0.007% (n = 270,000)
#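 Human GALK (5 nM) with 35 uM ATP and 100 uM galactose in 20 mM HEPES pH 8.0, 5 mM MgCl2, 60 mM NaCl, 1 mM DTT, 0.01% BSA. After 1 h at room temperature, leftover ATP was read by Kinase-Glo Plus luminescence.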
# Eya2 inh: inhibitors of human Eya2 phosphatase activity; O00167; recombinant Eya2, OMFP fluorescence dephosphorylation (OMFP is methylfluorescein phosphate); Potency, µM (highest dose often 76.9 µM), hits mostly inhibitors; actives 0.006% (n = 330,000)
# Target sequence (O00167 whole entry, looked up): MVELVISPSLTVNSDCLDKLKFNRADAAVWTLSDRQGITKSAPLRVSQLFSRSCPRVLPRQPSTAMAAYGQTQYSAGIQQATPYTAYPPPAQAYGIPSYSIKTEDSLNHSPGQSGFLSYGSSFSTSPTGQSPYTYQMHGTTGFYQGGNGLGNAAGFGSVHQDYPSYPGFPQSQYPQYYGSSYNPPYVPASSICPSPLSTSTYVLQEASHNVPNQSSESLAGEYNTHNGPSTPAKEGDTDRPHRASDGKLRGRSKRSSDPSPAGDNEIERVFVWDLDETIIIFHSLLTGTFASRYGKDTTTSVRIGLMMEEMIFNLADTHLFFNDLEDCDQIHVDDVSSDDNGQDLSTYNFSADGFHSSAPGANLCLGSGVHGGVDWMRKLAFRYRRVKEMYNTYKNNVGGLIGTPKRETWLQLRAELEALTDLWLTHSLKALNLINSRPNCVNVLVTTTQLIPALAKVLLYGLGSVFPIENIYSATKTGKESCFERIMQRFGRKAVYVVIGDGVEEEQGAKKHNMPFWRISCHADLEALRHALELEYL
#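 Eya2 (0.2 uM) preincubated 10 min at ambient with compound, then OMFP substrate added at 50 uM; 10 min reaction in 50 mM HEPES pH 7.5, 50 mM NaCl, 5 uM MgCl2, 0.05% BSA, 1 mM DTT. Fluorescence read at Ex 485/Em 525 nm.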
# Anesthetic bind: candidate novel general anesthetic via apoferritin binding; apoferritin/1-aminoanthracene competitive binding, fluorescence; Potency, µM (series often up to 77.5 µM), actives largely listed as inhibitors; actives 0.074% (n = 350,000); AID 485281; note: nearly all actives have a fitted effect of over 20% in size
# Target sequence (P02791 2-175 limits assumed): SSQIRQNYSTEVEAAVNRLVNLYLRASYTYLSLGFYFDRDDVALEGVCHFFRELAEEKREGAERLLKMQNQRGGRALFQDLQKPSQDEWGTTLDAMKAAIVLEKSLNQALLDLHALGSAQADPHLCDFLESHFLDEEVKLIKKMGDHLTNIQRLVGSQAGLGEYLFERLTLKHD
#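 Steps: apoferritin (10 uM) was premixed with half-saturated 1-AMA in PBS, compounds were pin-transferred, plates stood 10 min at room temperature, fluorescence was read at 380/535 nm, and curves were fitted with a Hill equation.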
# JMJD2E inh: JMJD2E (human) inhibition; JMJD2E catalytic domain, FDH-coupled NADH fluorescence (FDH is formaldehyde dehydrogenase); Potency, µM (series often up to 57.1 µM), hits mostly inhibitors; actives 1.6% (n = 230,000); active = well fitted inhibition curve with a large enough effect, not every such curve was filed as active; inconclusive = small, poorly fitted or top-dose-only effect, or another doubt; inactive = no such curve, though single readings can be large or run the other way; note: nearly all actives have a fitted effect of over 50% in size
# CtBP-E1A blk: inhibitors of CtBP/E1A interaction | AlphaScreen GST-E1A/His-CtBP binding, 1536-well; active compounds read low | activity change, % (no concentration beside the values) | actives 0.49% (n = 340,000); in the data active = activity change below about -65%; inconclusive = mostly about -30% to -63%
#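 In 5 uL wells, 23 nL compound meets equimolar GST-E1A and His-CtBP (5X stock 125 nM each) for 2 h, 37 °C. Beads (5X, 50 ug/mL) then 1 h, 37 °C, dark.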
# Six1-Eya2 blk: blocks human Six1 binding to Eya2; activity change, % (concentration not given with the values); actives 0.56% (n = 360,000); Q15475+O00167; AlphaScreen GST-Six1/His-Eya2 binding, biochemical; active compounds read low; in the data active = activity change below about -65%; inconclusive = mostly about -30% to -63%
#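 Compounds are tested against tagged Six1 and Eya2 proteins bridged by glutathione donor and nickel acceptor beads; after a one-hour incubation at 37 °C without light, AlphaScreen emission is recorded.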
# A number is an active result; - = inactive; ? = inconclusive; . = no result given; [ ] = remark or other dose. Only a selection was taken, and hits are over-represented in it overall. Unless noted, calls come from the whole dose curve; as a rule, active = well fitted curve in the direction sought with a large enough effect; inconclusive = small, poorly fitted or top-dose-only effect, or another doubt; inactive = no such curve, though single readings can be large; an effect the other way counts as inactive or inconclusive.
SMILES,GALK inh,Eya2 inh,Anesthetic bind,JMJD2E inh,CtBP-E1A blk,Six1-Eya2 blk
CN(C)CCNC(=O)c1cccc(-c2cnc3c(NC=O)cc(/C=C/c4ccccc4)cn23)c1,.,.,.,.,-,-
COc1ccc(OC)c(NC(=O)Cn2cc(C(=O)c3cccs3)c3ccccc32)c1,.,.,-,.,.,.
CC(=O)c1ccc(N2CCN(S(=O)(=O)c3ccc4[nH]c5c(c4c3)CCCC5)CC2)cc1,.,.,-,.,.,.
O=C(COC(=O)c1ccccn1)NC12CC3CC(CC(C3)C1)C2,-,-,7.94µM,-,-,-
Cc1cc(Cl)c2ccc3ccccc3c2n1,-,-,-,-,-,-
CC(Oc1ccccc1)C(=O)Nc1nc(-c2ccncc2)cs1 (stereo not given),.,-,.,.,-,-
Cc1ccc(-c2c(C3C4C=CCCC4(C)C(=O)N3Cc3ccccc3)ccc3ccccc23)cc1 (stereo not given),.,.,-,.,.,.
Cc1nc(N/N=C/c2cccc(F)c2)cc(N2CCOCC2)n1,-,-,-,.,-,-
COc1cc2[nH]c(=S)nc(Nc3ccc(NC(C)=O)cc3)c2cc1OC,-,-,-,-,-90,-88
O=C(CNc1ccc2ccccc2c1)N/N=C/c1ccc(OC(=O)/C=C/c2ccco2)cc1,-,-,-,-,-66.6,?
Oc1c(C(Nc2nccs2)c2ccc(C(F)(F)F)cc2)ccc2cccnc12 (stereo not given),-,-,?,3.55µM,?,?
COc1cccc(-c2coc3cc4oc(=O)c(CCC(=O)O)c(C)c4cc23)c1,-,-,-,.,-66.9,-77.4
COc1ccc(CN2C=C3C(=O)C(C)(OC(=O)CCc4ccccc4)C(=O)C=C3C=C2c2ccc(C#N)cc2)cc1 (stereo not given),-,-,-,?,-,-
Cc1ccc(S(=O)(=O)Nc2cc(Cl)c(O)c3ncccc23)cc1,-,-,-,.,-89.0,-90.1
COc1ccc(-c2onc(C)c2C)cc1S(=O)(=O)N1CCc2ccccc21,.,.,-,.,.,.
O=C(O)CCc1c(C(=O)O)[nH]c2cc(Cl)cc(Cl)c12,.,.,-,.,.,.
CCN(CC)CCCNc1oc(-c2ccc(OC)c(OC)c2)nc1C#N,-,-,-,2.2µM,-,-
NS(=O)(=O)c1ccc(Nc2nc(-c3ccc(O)cc3O)cs2)cc1,-,-,-,?,-80,-67
CCOc1ccc(C2=Nn3c(nnc3-c3ccc(OC)cc3)SC2)cc1,-,-,-,-,-,-
c1ccc(C(NCc2cccnc2)(c2ccccc2)c2ccccc2)cc1,.,-,-,.,.,.
COc1ccc2c(c1OC)C(=O)OC2CC(=O)c1ccc(O)cc1 (stereo not given),-,-,-,-,-,-
CCCC(=O)NC(c1ccc(Cl)cc1Cl)c1ccc2cccnc2c1O (stereo not given),-,-,-,.,-73.1,?
CCOc1ccc2[nH]c3nc(SCC(=O)NCC4CCCO4)nnc3c2c1 (stereo not given),-,-,-,.,-86,-90
NC(C(=O)O)C(CC(=O)O)c1ccc(Cl)cc1 (stereo not given),.,.,-,.,.,.
CC(C)c1ccc(OCc2ccc(C(=O)O)o2)cc1,-,-,-,7.9µM,-,-
SMILES,GALK inh,Eya2 inh,Anesthetic bind,JMJD2E inh,CtBP-E1A blk,Six1-Eya2 blk
C[C@H](NC(=O)/C(C#N)=C/c1ccc(O)c(O)c1)c1ccccc1,.,-,.,7.1µM,.,.
O=C(CSc1ncccn1)N1CCc2ccccc2C1,-,-,-,-,.,-
N#C/C(=C\c1cccnc1)C(=O)Nc1ccccc1,-,-,-,?,-,-
CC1=NN(c2ccccc2)C(=O)/C1=C\c1ccc(Br)s1,-,-,-,3.2µM,.,-
Oc1cccc(/C=N/Nc2ncnc3c2ncn3Cc2ccccc2)c1,-,-,-,-,-,-
Oc1ccc(/C=N/Nc2cc(N3CCOCC3)nc(N3CCOCC3)n2)cc1O,-,-,-,28.2µM,-,-
NC(c1csc(Nc2cc(Oc3ccccc3)ncn2)n1)C1CCCCC1 (stereo not given),.,.,.,.,-,-
Cc1ccc(-n2nc(C)c3c2OC(N)=C(C#N)C3c2ccc(C)o2)cc1 (stereo not given),-,-,-,25µM,-,-
CC#CC(C)C(OCOC)C(CC(C)Cc1cc(Br)cc(OCc2ccccc2)c1OC)OC (stereo not given),.,.,-[15.3 µM],.,.,.
Cc1cc(O)ccc1Nc1nc2ccccc2nc1Nc1ccc(O)cc1C,-,-,-,25.1µM,-,-
COc1cccc(-c2nccc(-n3ccnc3)n2)c1,.,.,-,-,.,.
CNc1nc2c(c(=O)n(C)c(=O)n2C)n1CC(O)COc1ccc(OC)cc1 (stereo not given),.,.,-,.,.,.
Cc1ccc(S(=O)(=O)c2[nH]c(-c3ccccc3)nc2SCC(=O)O)cc1,.,.,-,.,.,.
CC(C)C1=CC2=CC[C@@H]3[C@@](C)(C(=O)O)CCC[C@]3(C)C2CC1 (stereo not given in full),.,.,.,35.5µM,.,.
Nc1c(C(=O)NCC2CCCO2)sc2nc3c(c(-c4ccco4)c12)CC/C3=C\c1ccco1 (stereo not given),-,-,-,7.08µM,-,?
Cc1nc2c(O)cccc2c(=O)[nH]1,.,.,.,13µM,.,.
CC(C)CN=Cc1c(O)c([N+](=O)[O-])cc2oc3c(c12)CCCC3,-,-,-,13µM,-,-
COc1ccc2c(c1)OC1(O)COc3cc(OC)c(OC)cc3C1=C2 (stereo not given),.,.,-,?,.,.
COc1ccc(C(=O)N/N=C/c2c(CO)cnc(C)c2O)cc1,-,-,-,?,.,?
Cc1snc(S(=O)(=O)/C(C#N)=N/Nc2cccc(C(F)(F)F)c2)c1C#N,28.2µM,-,?,-,-,-
Cc1nn(-c2ccccc2)c(-n2cccc2)c1C(=O)NCCc1ccc(Cl)cc1,.,.,-,.,.,.
COc1ccc(/C=C/C(=O)Oc2ccc(/C=N/NC(=O)c3ccccc3)cc2)cc1OC,-,-,-,-,-75,-
COc1ccc2c(c1)C(=O)N(CCc1ccc(S(=O)(=O)NC(=O)NC3CCCCC3)cc1)C(=O)C2(C)C,-,-,-,7.94µM,-,-
COc1cccc(-c2coc3c(C)c4oc(=O)c(CCC(=O)O)c(C)c4cc23)c1,-,-,-,-,-87.6,?
CC(C)=CCC/C(C)=C/CO/N=C1/[C@H]2O[C@@H]2[C@@H](O)[C@H]2[C@H]1CCn1c(=O)n(Cc3cc4c(cc3Cl)OCO4)c(=O)n12,.,.,-[15.3 µM],.,.,.
COC(=O)Cc1cc(=O)[nH]c(Nc2nc3ccccc3o2)n1,-,-,-,-,-,?
C=CCN1C=C2C(=O)C(C)(OC(=O)CCC(=O)OC)C(=O)C(Br)=C2C=C1c1ccc(OC)cc1 (stereo not given),-,-,-,7.9µM,-,-
CCCC/C(O)=N\S(=O)(=O)c1ccc(N=NN(C)C)cc1,-,-,-,8.91µM,-,-
